The panel holds about 83,000 compounds, 20% with a hit somewhere; the sample as a whole holds those more often.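 Interpretation: 100, growth as untreated; towards 0, rising growth inhibition; 0, no net growth; 0 to -100, cell death. Compounds scoring below 10 were considered active.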 A number with no mark means an inactive call. The source made the active and inactive calls.
Key:
Assay in all cases: NCI-60 one-dose screen, 48 h (100 = growth as untreated, 0 = no growth, -100 = all killed)
Conditions in all cases: 10 µM unless noted
SK-MEL-2 melanoma = system: SK-MEL-2 melanoma
EKVX NSCLC = system: EKVX NSCLC
SN12C renal = system: SN12C renal
UO-31 renal = system: UO-31 renal
TK-10 renal = system: TK-10 renal
ACHN renal = system: ACHN renal
CAKI-1 renal = system: CAKI-1 renal
A498 renal = system: A498 renal
CCRF-CEM leukemia = system: CCRF-CEM leukemia
MOLT-4 leukemia = system: MOLT-4 leukemia
SR leukemia = system: SR leukemia
RPMI-8226 leukemia = system: RPMI-8226 leukemia
OVCAR-8 ovarian = system: OVCAR-8 ovarian
OVCAR-5 ovarian = system: OVCAR-5 ovarian
OVCAR-4 ovarian = system: OVCAR-4 ovarian
SK-OV-3 ovarian = system: SK-OV-3 ovarian
IGROV1 ovarian = system: IGROV1 ovarian
OVCAR-3 ovarian = system: OVCAR-3 ovarian
HS 578T breast = system: HS 578T breast
NCI/ADR-RES ovarian = system: NCI/ADR-RES ovarian

| SMILES | growth (SK-MEL-2 melanoma) | growth (EKVX NSCLC) | growth (SN12C renal) | growth (UO-31 renal) | growth (TK-10 renal) | growth (ACHN renal) | growth (CAKI-1 renal) | growth (A498 renal) | growth (CCRF-CEM leukemia) | growth (MOLT-4 leukemia) | growth (SR leukemia) | growth (RPMI-8226 leukemia) | growth (OVCAR-8 ovarian) | growth (OVCAR-5 ovarian) | growth (OVCAR-4 ovarian) | growth (SK-OV-3 ovarian) | growth (IGROV1 ovarian) | growth (OVCAR-3 ovarian) | growth (HS 578T breast) | growth (NCI/ADR-RES ovarian) |
| --- | --- | --- | --- | --- | --- | --- | --- | --- | --- | --- | --- | --- | --- | --- | --- | --- | --- | --- | --- | --- |
| Cc1c(Cl)cccc1C(=O)Nc1nc2c(s1)CN(C(=O)Nc1cccc(C(F)(F)F)c1)CC2 | 37.4% | 46% | 26% | 27.8% | 50.9% | 18.3% | 15.9% | -10.2% (active) | 16.7% | 15.9% | 13.5% | 7.93% (active) | 14.8% | 37% | 28.8% | 34.1% | 22.6% | -11.8% (active) | 30.4% | -27.2% (active) |
| CN(C)c1ccc(/C=C/C(=O)c2ccccc2)cc1 | 93.5% | 97.9% | 84.8% | 67.5% | 74.5% | 109% | 97.1% | 74% | 66.1% | 76.3% | 25.1% | 76.4% | 93.1% | 113% | 101% | 96.9% | 99.2% | 90.2% | 98.4% | 81.3% |
| CCOC(=O)c1c(NC(=O)CSc2n[nH]c3nc4ccccc4n23)sc(CC)c1C | 80.6% | 91.9% | 100% | 73.4% | 130% | 96.8% | 108% | 106% | 121% | 79.6% | -28.6% (active) | 107% | 99.2% | 82% | 98.1% | 97.4% | 20.4% | 106% | 102% | 95.2% |
| CC(C)c1ccc(-n2c(=S)[nH]c3sc4c(c3c2=O)CCC(=O)C4)cc1 | 91.4% | 47% | 50.8% | 46.9% | 106% | 82% | 74.2% | 112% | 18.2% | 75.7% | 50% | 15.9% | 49.9% | 68.2% | 46.5% | 84.3% | 63.1% | 53% | 32.4% | 44% |
| O=C(c1ccc(Cl)cc1Cl)N1c2ccccc2Sc2ccccc21 | 88.7% | 75.7% | 66.9% | 65.3% | 73.3% | 60.7% | 50.5% | 68.9% | 57.2% | 26.4% | 32.2% | 55.3% | 50.7% | 71.4% | 81.9% | 69.1% | 60.9% | 58.9% | 95.9% | 60.9% |
| O=C(Cn1nnc2ccccc21)Nc1ccc(-c2nc3ccccc3s2)cc1 | 101% | 78.2% | 101% | 86.5% | 94.8% | 110% | 85.5% | 85.1% | 69.7% | 61.6% | 40.2% | 85.3% | 98.5% | 104% | 72.2% | 104% | 97.5% | 90.4% | 112% | 96.2% |
| NC(=O)OCCn1cc(-c2nc(-c3c[nH]c4ncccc34)cs2)c2ccccc21 | 2.38% (active) | 42.1% | 49.1% | 34.1% | 62.3% | 38% | 34.5% | -11.7% (active) | 21.7% | 19.6% | 24.2% | 24.9% | 41.6% | 58.2% | 71.7% | 41.6% | 41.3% | 27.9% | 41.4% | 38.1% |
| CCC(C)Nc1ccc(NC(C)CC)cc1 (stereo not given) | 91.6% | 86% | 19.8% | 84.4% | 107% | 85.5% | 96.2% | 97.5% | 79% | 59.1% | 76.1% | 65.8% | 89.2% | 103% | 84.1% | 98.4% | 65.4% | 28.6% | 110% | 94.5% |
| CC[C@]12C=CCN3CC[C@@]4(c5ccc(OC)cc5N(C)[C@H]4[C@@](O)(C(=O)OC)[C@@H]1OC(=O)CCCN1CCOCC1)[C@@H]32 | 109% | 111% | 105% | 94.1% | 99.8% | 110% | 94.2% | 113% | 107% | 102% | 111% | 96.2% | 104% | 114% | 108% | 111% | 112% | 108% | 107% | 106% |
| Cc1cc(C)c(-c2c(O)c(Br)c(-c3c(C)cc(C)c(Br)c3C)c(O)c2Br)c(C)c1Br | -22.3% (active) | 19.2% | 37.2% | -29.9% (active) | 12% | 14.1% | 5.75% (active) | 64.7% | 35.6% | 28.9% | 18.5% | 26.3% | 2.91% (active) | 64.9% | 23.7% | 46.7% | -29.9% (active) | -24.1% (active) | 41.5% | 44.1% |
| Cc1nc2sc(C(=O)Nc3ccc(Cl)cc3)c(N)c2cc1C(O)c1ccccc1 (stereo not given) | 56.6% | 44.2% | 40.6% | 47.9% | 60.3% | 33.4% | 47.5% | 13.5% | 13.4% | 17.8% | 11% | 15.5% | 49.7% | 59.6% | 64.9% | 51.3% | 53.9% | 5.14% (active) | 26.8% | 25.8% |
| C=C1C(=O)O[C@H]2[C@H]1CC/C(Cn1cc(-c3cc(C(F)(F)F)cc(C(F)(F)F)c3)nn1)=C\CC[C@@]1(C)O[C@@H]21 | -84.1% (active) | -97.1% (active) | -77.5% (active) | -96.3% (active) | -99.4% (active) | -92.6% (active) | -95.3% (active) | -94.5% (active) | -32.9% (active) | -28.2% (active) | -48.5% (active) | -31.4% (active) | -85.7% (active) | -69.4% (active) | -95.1% (active) | -89.5% (active) | -78.6% (active) | -92.7% (active) | -30.5% (active) | -35.7% (active) |
| CC1(C)CC[C@]2(C(=O)O)CC[C@]3(C)C(=CC[C@@H]4[C@@]5(C)C[C@@H](Cc6cn([C@@H]7O[C@H](CO)[C@@H](O)[C@H](O)[C@H]7O)nn6)[C@H](O)C(C)(C)[C@@H]5CC[C@]43C)[C@@H]2C1 | 113% | 99.4% | 99.7% | 96.3% | 93.6% | 100% | 98.3% | 98.8% | 96.4% | 83.4% | 94.7% | 103% | 98.7% | 102% | 96.6% | 89% | 108% | 104% | 96.8% | 105% |
| O=C(/C=C/C12c3ccccc3C(c3ccccc31)C1C(=O)NC(=O)C12)c1ccccn1 (stereo not given) | 7.36% (active) | 19.6% | 17.2% | 6.89% (active) | 7.71% (active) | 1.3% (active) | 16.9% | -3.11% (active) | -16.1% (active) | -2.05% (active) | -8.33% (active) | -27.6% (active) | 1.98% (active) | 21% | 35.3% | 5.83% (active) | -12.3% (active) | -8.72% (active) | 40.1% | 11.3% |
| CCCC(O)Cn1ncc(C(=O)OCC)c1NC(=O)NCc1cccc(F)c1 (stereo not given) | 90.7% | 97.8% | 99.8% | 79.3% | 87.5% | 96.6% | 84.6% | 108% | 90.1% | 70.6% | 80.1% | 75.2% | 94.8% | 100% | 87.2% | 100% | 97.2% | 99.7% | 110% | 95.5% |
| CCn1c2ccc(O)cc2c2c(C)c3c[n+](C(C)C)ccc3c(C)c21 | 35% | 75.4% | -1.36% (active) | 68.3% | 105% | 35.2% | 89.8% | 68% | 36.5% | 22.2% | 11.9% | 27.8% | 37.6% | 83.6% | 43.2% | 89.8% | 50.8% | 19.5% | 34.8% | 66.5% |

Reference: PubChem BioAssay (NCI)
